Legend:
Test in all cases: PBM binding z-score (relative to random genomic background probes); higher = stronger binding; sequences stand for … in GC…GCGATTGACAGCGTAGAATGAAGG
[1] = tested on: RARb homodimer (NR concentration 270 nM)
How it was run: (§1)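 Binding z-scores take random background probes as their reference. They come from custom Agilent 4×180K protein-binding microarrays incubated 1 h with ligand-free nuclear receptor dimers, with antibodies against each partner (one per run) detecting binding. Scanned fluorescence was regression-normalized.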

[2] = tested on: RARg:RXRa (NR concentration 270 nM, RXRa partner concentration 90 nM)
How it was run: as §1

[3] = tested on: RARg homodimer (NR concentration 270 nM)
How it was run: as §1

[4] = tested on: RXRa DBDmut IVT, anti-RXR (DBD mutation: RXRa K156A/R161A, NR concentration 90 nM)
How it was run: as §1

[5] = tested on: RXRa homodimer (NR concentration 180 nM)
How it was run: as §1

[6] = tested on: THRa:RXRa (NR concentration 90 nM, RXRa partner concentration 90 nM)
How it was run: as §1

[7] = tested on: THRa homodimer (NR concentration 90 nM)
How it was run: as §1

[8] = tested on: VDR homodimer (NR concentration 270 nM)
How it was run: as §1

Sequence | PBM binding z-score [1] | PBM binding z-score [2] | PBM binding z-score [3] | PBM binding z-score [4] | PBM binding z-score [5] | PBM binding z-score [6] | PBM binding z-score [7] | PBM binding z-score [8]
AGAACGAGGGCACGCTGTGTTGATAGCAGAGTAG | 1.05 | 1.82 | 2.12 | 1.76 | 1.23 | 1.53 | -0.0988 | 0.651
GCTGCTAGGTCAGGTTGGTCAGGTAACGGGTACG | 2.89 | 2.59 | 3.55 | 0.37 | 1.06 | 2.32 | 2.02 | 0.789
TTGAGTAGGTTACCAATGGGGCATTCAGCTTTCT | 1.02 | 1.46 | 0.739 | 0.192 | 0.569 | 0.168 | -0.426 | 0.0569
CGTCCAAGATCAAGGTCAGTGAAAGAGACTCGAA | 2.88 | 2.83 | 3.03 | 1.15 | 2.01 | 2.86 | 1.63 | 0.979
ATCTCTTGGTAAGACTCAGTTCAGTGAAGAACGC | 0.908 | 0.084 | 0.186 | 0.852 | -0.0369 | 0.736 | 1.13 | 1.76
TCGAGGAGGTTAGGGGCATTCAGAATGGCGTCGA | 1.36 | 0.847 | 0.702 | 0.518 | 1.22 | 1.34 | 0.547 | 1.07
CGTCCAAGGTCATAGGAGGTCAGTGCAGACAGAT | 4.94 | 6.63 | 6.9 | 4 | 6.32 | 5.34 | 2.96 | 4.88
AGAATGAGGTTATTAAGATTAGGGAATTGCGGTC | 0.809 | 1.27 | 0.836 | 2 | 1.72 | 2.05 | 0.933 | 1.29
ACTATTAGTTGACTTAGGGCAACCGATACGACGC | 0.899 | 0.818 | 1.01 | 0.684 | 0.661 | 1.53 | 0.316 | 0.121
AGAATAAGGTTAAGATCAGGGAAACAGAATACAT | 1.25 | 2.16 | 1.8 | 0.838 | 2.38 | 2.66 | 1.26 | 0.515
TCTCGGAGGACACGAAGGTGAGAGCTTTCCAGAG | 1.24 | 0.731 | 1.55 | 0.225 | 0.152 | 1.48 | 0.357 | -0.501
CGTCCAAGGTCAAAGGCCAGTGAAGAGATGACGG | 4.03 | 6.17 | 6.72 | 3.33 | 6.48 | 3.82 | 1.82 | 3.32
CAGCCTAGGTCAGGGCCAGAATAGGAGGAACGTT | 2.24 | 2.81 | 3.54 | -0.145 | 1.6 | 1.84 | 0.0772 | -0.324
CGTCAAAGTTCAACTACGGTAACGTAAAGCACGC | 4.21 | 5.89 | 6.48 | 4.64 | 5.18 | 4.23 | -0.22 | 3.69
ACTATTAGTTGACTTAGGGCACCCGATACGACGC | 0.58 | 0.574 | 0.897 | 0.79 | 0.316 | 0.993 | 0.664 | 0.399
AGAATGAGGGCACGCTGAGTTGATAGCAGAGTAG | 1.3 | 2.28 | 2.15 | 2.2 | 1.7 | 2.53 | 0.735 | 2.08
CCTTACGGGTCACACCAGGTTATAGCATCGGAGT | 3.26 | 4.99 | 4.64 | 1.32 | 5.18 | 5.22 | 0.963 | 1.61

Sequence | PBM binding z-score [1] | PBM binding z-score [2] | PBM binding z-score [3] | PBM binding z-score [4] | PBM binding z-score [5] | PBM binding z-score [6] | PBM binding z-score [7] | PBM binding z-score [8]
CAAACTAGGTCAAGGTCAAAATCGGTTTGTGCCA | 4.77 | 5.74 | 6.36 | 2.64 | 5.55 | 4.32 | 3.13 | 3.88
CGTCCAAGGTCAAGGTCTGTGAAAGAGACTCGAA | 3.88 | 6.09 | 6.55 | 3.21 | 5.2 | 3.83 | 2.46 | 1.78
CCAACTGGGCCAAGGTCATTGATCAGTCAAAGCA | 3.25 | 3.49 | 2.52 | 1.67 | 3.17 | 3.45 | 2.23 | 2.57
CCTACTGGGCCATAAAGGTCATTGATGCCGATAA | 4.17 | 4.52 | 3.88 | 0.623 | 4.73 | 3.05 | 0.441 | 2.92
ATATGTAGGTTACATCCGGGTAATTCAGGCTATG | 0.673 | 1.08 | 1.06 | 0.788 | 0.887 | 2.3 | 0.727 | 0.278
GCTTCTAGGTCAGGTTGGTCAGCTAACGGGTACG | 2.86 | 2.88 | 3.68 | 0.783 | 1.08 | 2.47 | 1.63 | 0.679
ACTATTAGTTGCCTTAGGGCAACCGATACGACGC | 0.893 | 0.429 | 0.732 | 0.351 | 0.447 | 1.46 | 0.815 | 0.176
AGAACTAGGGCACGCTGAGTTGATAGCAGAGTAG | 0.535 | 0.967 | 1.49 | -0.125 | 0.504 | 0.309 | -0.568 | 0.21
AGAACGAAGGCACGCTGAGTTGATAGCAGAGTAG | -0.785 | -0.198 | 0.0507 | -0.345 | 0.0315 | -0.717 | -1.12 | -0.212
ATATGTAGGTTAGCTGGGGTCATTCGGACTAGGC | 3.59 | 4.28 | 2.86 | 2.17 | 5.36 | 5.12 | 3.5 | 5.38
TAGCCTAGGTCATGCGGACCAGTATAGTGTCGGC | 2.76 | 3.99 | 4.25 | 0.668 | 3.05 | 2.84 | 1.12 | -0.0352
TCTTGGAGATCAAAGGTTAAGAAAGCCGAAGCCT | 1.18 | 2.07 | 0.819 | 0.202 | 4.66 | 1.4 | -0.671 | -0.245
GCATATAGGTAATACCAGGTGAAAGTCCGATTGT | 0.327 | 0.203 | 0.193 | 0.247 | 0.369 | 3.99 | 0.748 | -0.0397
GCTTATAGATCAAGGTTAAGAAAGACTAAGCTAA | 0.33 | 0.377 | 0.552 | 0.345 | 0.835 | 1.32 | 0.0443 | -0.265
TCTAGTTGGTCAAAGGTCACAAACTCGAAATGCG | 4.92 | 6.76 | 6.07 | 1.79 | 7.88 | 3.84 | 1.73 | 2.43
ATCTCTAGGTAAAGATAGTTTAGTGAATGCAAAT | 0.204 | 0.354 | 0.533 | -0.0109 | 0.0812 | 0.487 | 0.117 | 0.358
AGTCACAGTTCACTAGGTAACGTAAGATTCAGCT | 1.19 | 2.17 | 2.07 | 2.64 | 1.74 | 1.34 | 0.333 | 1.8
